Hits are enriched below; roughly 1.8% of the tested compounds scored in any of these assays.
BaF3 parental: parental Ba/F3 cell viability inhibition, counter-screen for JAK2V617F inhibitor project, murine pro-B, CellTiter-Glo luminescence; inhibition, % at 5.6 µM; CellTiter-Glo ATP luminescence; actives 1.1% (n = 220,000);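 active = inhibition above a per-campaign cutoff, the mean inhibition of all tested compounds plus 3 SD, cut at about 27% in these data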;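 note: 0% = DMSO wells and 100% = JAK Inhibitor I control wells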
Ba/F3 V617F tox: reduced viability of JAK2V617F-dependent Ba/F3 cells, primary screen, JAK2V617F inhibitor project, cell-based, Ba/F3 EpoR-JAK2V617F, luminescence. actives 1.1% (n = 220,000). ATP luminescence. inhibition, % at 5.6 µM. AID 1446, 2008;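 active = inhibition above the campaign mean plus 3 SD over all tested compounds, cut at about 24% in these data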;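 note: cytokine-independent growth of Ba/F3 cells driven by EpoR plus mutant JAK2; 0% = DMSO-treated cells and 100% = JAK inhibitor I control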
KLF5 inhibitor: KLF5 expression inhibitors, primary screen, DLD-1 cells, luminescence; DLD-1 KLF5 promoter-luciferase reporter; inhibition, % at 5 µM; actives 0.23% (n = 290,000); AID 1700, 2009;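 active = inhibition above a per-plate limit of that plate's mean compound inhibition plus 3 SD, cut at about 60% in these data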;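 note: 0% = DMSO wells and 100% = LY294002 at 200 µM; higher means less KLF5 promoter-driven luciferase light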
APP transl inh: inhibitors of APP translation via 5'UTR reporter, primary screen, APP 5'UTR luciferase, SH-SY5Y cells | inhibition, % at 2 µM | actives 0.82% (n = 190,000) | AID 1285, 2008 | SH-SY5Y APP 5'UTR-luciferase reporter, luminescence;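 active = inhibition above a set limit, derived from the sample mean plus 3 SD, cut at about 45% in these data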
IEC-6 tox: cytotoxicity in IEC-6 intestinal epithelial cells, primary screen, cytotoxicity control for KLF5 inhibitor project, cell-based, luminescence; IEC-6 cytotoxicity, luminescence viability; inhibition, % at 5 µM; actives 0.78% (n = 290,000); AID 1825, 2009;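 note: 0% = plate median of test compound wells and 100% = cytotoxic reference compound wells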
IEC-6 tox confirm: cytotoxic compounds in IEC-6 epithelial cells, confirmation, cytotoxicity control, cell-based, luminescence; shares compounds with IEC-6 tox; actives 63% (n = 1,900); AID 1907, 2009; inhibition, % at 5 µM; IEC-6 rat intestinal epithelial viability;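 note: 0% = vehicle and 100% = reference cytotoxic drug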
Starred values were filed as active, the others as inactive; / = no result shown. Cut-off read from the data, not from the text of the source, unless noted: active = inhibition above about 22%; inactive = the rest.

SMILES	BaF3 parental	Ba/F3 V617F tox	KLF5 inhibitor	APP transl inh	IEC-6 tox	IEC-6 tox confirm
O=C(NNc1ccccc1)C(=O)NNS(=O)(=O)c1ccc(CCCl)cc1	1	-1	23	/	44*	11
CC(C)NCC(O)Cn1c2c(c3ccccc31)CCc1c-2cnn1-c1ccccc1 (stereo unspecified)	79*	88*	22	87*	75*	73*
OC(CNCCc1ccccc1)COc1ccc(OCC(O)CNCCc2ccccc2)cc1 (stereo unspecified)	9	8	-25	/	26*	42*
CCCCC(=O)NC(c1ccc(Cl)cc1Cl)c1ccc2cccnc2c1O (stereo unspecified)	/	/	45	/	7	/
CCc1cc(=O)oc2c(C)c(OCC(=O)N3CCCc4ccccc43)ccc12	6	0	-8	-8	4	/
c1ccc(CNc2c3ccccc3nc3ccccc23)cc1	/	/	-4	/	26*	16
Cc1cnc(NC(=O)CSc2ccc(Cl)cc2)s1	-1	-2	-15	-13	3	/
Cc1cccn2c(=O)c(/C=N/O)c(N3CCOCC3)nc12	3	-2	0	1	1	/
COc1ccc(C(=O)N2c3ccc(F)cc3CCC2C)cc1OC (stereo unspecified)	2	2	10	-32	5	/
O=C(c1cc(COc2ccc3ncccc3c2)on1)N1CCCC1	/	/	2	/	8	/
O=C(COC(=O)CCN1C(=O)c2ccccc2C1=O)Nc1ccc(S(=O)(=O)N2CCCC2)cc1	4	4	-14	6	10	/
Nc1ccn([C@@H]2O[C@H](CO)[C@@H](O)[C@@H]2O)c(=O)n1	80*	74*	16	83*	90*	76*
Cc1ccc(-n2ncc(C(=O)Nc3cc(Cl)cc(Cl)c3)c2C2CCNCC2)cc1C	86*	95*	52	79*	98*	97*
Nc1nc(Cl)nc2c1ncn2[C@@H]1O[C@H](CO)[C@@H](O)[C@H]1O	3	0	31	-1	44*	-6
Cc1c(NC(=S)NNC(=O)CCC(=O)O)c(=O)n(-c2ccccc2)n1C	-6	-1	-23	/	-2	/
Cc1ccc(NS(=O)(=O)c2ccc(-c3cnc(C4CC4)o3)cc2)cc1	/	/	30	/	56*	32*
Clc1ccc(Cn2ncc3c(NCc4ccccc4)ncnc32)cc1	10	2	45	23	28*	27*
O=C(NCc1ccc(F)cc1)C(=O)NCC1OCCCN1S(=O)(=O)c1cccs1 (stereo unspecified)	/	/	-13	/	-2	/
CCOc1ccc(S(=O)(=O)NCc2ccccn2)cc1	5	-1	-10	-28	0	/
Cc1c(C(=O)N2CCOCC2)[nH]c2c1C(=O)CC(c1ccccc1Cl)C2 (stereo unspecified)	84*	85*	61	85*	60*	48*
Nc1cccc(-c2nc3ccc(C(=O)c4ccccc4)cc3[nH]2)c1	/	/	-4	/	72*	60*
COc1ccc2ccc(OC)c(/C=N/n3cnnc3)c2c1	/	/	-43	/	-2	/
COc1cc(OC)cc(C(=O)NCC(=O)NC(C)c2ccccc2)c1 (stereo unspecified)	/	/	3	/	-4	/
Cc1[nH]n(-c2ccccc2)c(=O)c1/C=N/NC(=O)c1ccc(O)cc1O	/	/	-64	/	-2	/
CCc1ccc(S(=O)(=O)Nc2cc3c(cc2C)n(C)c(=O)n3C)cc1	/	/	40	/	48*	40*
SMILES	BaF3 parental	Ba/F3 V617F tox	KLF5 inhibitor	APP transl inh	IEC-6 tox	IEC-6 tox confirm
CCC(=O)NC(c1ccc(C)cc1)c1ccc2cccnc2c1O (stereo unspecified)	/	/	73*	/	61*	82*
Cc1cc(/C=N/NC(N)=S)c(O)c(/C=N/NC(N)=S)c1	2	-2	-16	/	90*	13
CCn1c(SCC#N)nc2ccccc2c1=O	-2	0	-12	/	6	/
O=C(NNC(=O)C12CC3CC(CC(C3)C1)C2)c1ccccn1	-2	-4	39	/	22*	39*
CCOc1ccc(CCNC(=O)Cc2ccc(NC(=O)C3=C(C)OCCS3)cc2)cc1	/	/	-31	/	3	/
CCOc1ccc(N2C=Nc3ccc(OCC)cc3C2)cc1	/	/	-29	/	4	/
O=C(/C=C/c1c[nH]c2ccccc12)c1ccccc1	5	3	-51	-117	0	/
COc1ccc(OCC(=O)Nc2cccc(NC(=O)c3ccco3)c2)cc1	-1	-1	-18	9	-2	/

Screens from PubChem.
